In all, about 220,000 compounds went through this assay and about 5,700 (2.6%) were called active. Another 18% or so got no clear call; they are omitted. The call rests on the fitted dose curve; in most records, active means well fitted inhibition curve with a large enough effect; inconclusive means small, poorly fitted or top-dose-only effect; inactive means no such curve, though single readings can be large or run the other way. Many of the other results were omitted from the sample, so actives are more common in it than they were.
Target: Lysine-specific demethylase 5B (Homo sapiens) (UniProt Q9UGL1)
Assay: Primary screen for KDM5B Histone Demethylases FDH-coupled qHTS; further: nearly all actives have a fitted effect of over 70% in size; on activity change, negative = inhibition: 0% is about no effect
Conditions: FDH-coupled NADH fluorescence (FDH is formaldehyde dehydrogenase); series mostly up to 57.7 µM; activity change, negative = inhibition: at the top concentration
Summary of the method: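 Compound dilutions met 200 nM (final) KDM5BΔAP for 10 min at room temperature before substrate addition. The substrate mix held 12.5 µM H3K4me3 with cofactors 25 µM α-ketoglutarate and 50 µM Fe²⁺. NADH signal gain over 30 min defined activity.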
Potency means the concentration at half of the fitted maximal effect.

Chain of Lysine-specific demethylase 5B (Homo sapiens) (Q9UGL1 whole entry, looked up): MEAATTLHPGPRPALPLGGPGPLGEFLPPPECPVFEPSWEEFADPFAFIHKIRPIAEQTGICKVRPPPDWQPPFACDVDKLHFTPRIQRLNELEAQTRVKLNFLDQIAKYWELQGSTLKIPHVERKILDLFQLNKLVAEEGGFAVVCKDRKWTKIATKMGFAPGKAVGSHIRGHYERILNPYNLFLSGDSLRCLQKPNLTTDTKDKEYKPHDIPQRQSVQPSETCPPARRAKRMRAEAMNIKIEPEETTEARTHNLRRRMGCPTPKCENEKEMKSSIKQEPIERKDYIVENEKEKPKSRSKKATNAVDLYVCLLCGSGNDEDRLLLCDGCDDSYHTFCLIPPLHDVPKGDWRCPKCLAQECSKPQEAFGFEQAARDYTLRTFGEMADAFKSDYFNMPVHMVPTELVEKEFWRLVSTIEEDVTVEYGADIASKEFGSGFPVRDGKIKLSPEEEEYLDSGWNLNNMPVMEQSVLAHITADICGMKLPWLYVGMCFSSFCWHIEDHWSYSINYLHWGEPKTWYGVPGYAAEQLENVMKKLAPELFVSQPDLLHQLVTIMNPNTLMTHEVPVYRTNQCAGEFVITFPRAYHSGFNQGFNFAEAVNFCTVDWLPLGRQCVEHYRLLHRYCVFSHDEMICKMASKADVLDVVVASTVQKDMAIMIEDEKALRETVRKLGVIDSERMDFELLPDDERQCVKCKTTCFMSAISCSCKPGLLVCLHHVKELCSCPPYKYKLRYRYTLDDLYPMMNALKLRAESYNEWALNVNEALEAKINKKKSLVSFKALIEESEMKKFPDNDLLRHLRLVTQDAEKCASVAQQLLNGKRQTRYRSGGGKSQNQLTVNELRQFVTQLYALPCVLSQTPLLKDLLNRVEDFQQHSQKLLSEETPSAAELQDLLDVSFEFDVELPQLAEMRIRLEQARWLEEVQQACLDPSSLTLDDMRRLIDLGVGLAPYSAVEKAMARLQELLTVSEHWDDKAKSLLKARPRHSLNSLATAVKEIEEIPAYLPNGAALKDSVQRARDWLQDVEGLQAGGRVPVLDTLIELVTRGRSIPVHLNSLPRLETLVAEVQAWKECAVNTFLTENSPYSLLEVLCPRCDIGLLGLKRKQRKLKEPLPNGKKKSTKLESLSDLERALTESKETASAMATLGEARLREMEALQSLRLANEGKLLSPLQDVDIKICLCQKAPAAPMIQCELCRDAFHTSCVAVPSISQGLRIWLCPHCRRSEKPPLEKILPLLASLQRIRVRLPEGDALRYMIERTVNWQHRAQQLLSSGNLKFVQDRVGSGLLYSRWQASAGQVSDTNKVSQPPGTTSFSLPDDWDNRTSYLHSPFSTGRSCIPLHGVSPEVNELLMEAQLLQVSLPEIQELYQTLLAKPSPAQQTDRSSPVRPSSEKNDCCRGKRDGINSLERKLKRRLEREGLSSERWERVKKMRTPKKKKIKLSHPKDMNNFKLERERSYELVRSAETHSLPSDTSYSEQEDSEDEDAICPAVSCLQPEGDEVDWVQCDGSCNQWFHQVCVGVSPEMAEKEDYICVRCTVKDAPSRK

Activity change, negative = inhibition, inactive:
O=C(NCc1cccnc1)c1cnc2ccccc2n1 -14.4%, CCCNc1ccc2nnc(C)n2n1 -29.1%, COc1ccc(-c2noc(CCC(=O)Nc3ccn(C)n3)n2)cc1 -1.76%, CCOc1ccccc1C(=O)N1CCC(Oc2ncccc2C(=O)N(C)C)C1 (stereo not given) -1.4%, O=C(Nc1ccsc1)N[C@H]1C[C@H]2C(=O)NC[C@@H](CCC(=O)N3CCC(O)CC3)N2C1 -27.4% [at 86.2 µM], Cc1ccc(CNC(=O)c2cc(=O)c3ccc(C)c(C)c3o2)cc1 13.1%, O=C(Nc1ccc2oc(-c3cccc(Cl)c3)nc2c1)c1ccc(F)cc1 12.7%, COc1cc(CNC(=O)Cc2ccc(OC)c(OC)c2)ccn1 14.5%, CC(=O)N1CCN(C(=O)c2ccc3c(ccn3C)c2)CC1 -2.69%, O=C(Cn1ncn2nc(-c3cccs3)cc2c1=O)N1CCCCCC1 -16.6%, O=C(c1cnc[nH]1)N1C[C@@H](COCC2CC2)[C@H](c2ccccn2)C1 -21.9%, COc1ccc(-c2[nH]ncc2CN2CCCC(C(=O)NCc3ccccc3)CCNC(=O)CC2)cc1 (stereo not given) -19.8%, CN(C(=O)CCc1c[nH]c2ccccc12)C1CCCC1 10.4%, O=C(Nc1ccc2oc(-c3ccc(F)cc3)nc2c1)c1ccc2c(c1)OCCO2 17.6%, CC(=O)c1ccc(NC(=O)COC(=O)C2CCN(c3ccc(C(F)(F)F)cn3)CC2)cc1 -18.1%, CC(C)C1=NOC2(CCN(C(=O)c3ccccc3F)C2)C1 (stereo not given) 2.96% [at 149 µM], O=C(NCC1CC1)c1nc2c(o1)CCN(CCc1ccccc1)CC2 -23.1% [at 86.2 µM], CCc1ccc(C(=O)Nc2ccccc2O)o1 -7.47%, c1cncc(CNc2cc(-c3cnc4ccccc4n3)c3cc[nH]c3n2)c1 -21.9%, COc1ccc(OC)c(C2C(C#N)=C(N)Oc3cc(O)ccc32)c1 (stereo not given) 8.66%, Cc1ccc(NC(=O)CN(C)C(=O)c2nc(-c3ccccc3)oc2C)cc1 8.05%, CC(=O)N1CCN(C(=O)C[C@@H]2c3nc(NC(=O)c4cccs4)sc3C[C@@H]3[C@](C)(CO)[C@H](O)CC[C@]32C)CC1 -22.1%, CC(C)(C)c1ccc(N2C(=O)[C@@H]3C[C@@H](NC(=O)[C@@H](O)c4ccccc4)CCN3C2=O)cc1 1.01%, O=C(COC(=O)c1cc2ccccc2[nH]1)NCc1ccc(F)cc1 -15.2%, NC(=O)c1ccc(CN(Cc2cccs2)C2CC2)cc1 -16.1%, Cc1ccc(C(C)C)c(OCCSc2nc3ccccc3n2CC(=O)O)c1 -10.6%, COCc1nnc(NC(=O)C2c3ccccc3C(=O)N(C3CCCC3)C23CCCC3)s1 (stereo not given) -17.5%, CCC(C(=O)Nc1ccc(F)cc1F)n1nc(-c2ccc(C)cc2)ccc1=O (stereo not given) 3.04%, Cc1cc(Nc2cccc(Cl)c2)n2nc(Cc3ccccc3)nc2n1 -9.46%, Cc1ccc(C)c(NC(=O)C(c2ccccc2)n2cnc3c2c(=O)n(C)c(=O)n3C)c1 (stereo not given) -13.9%, COc1ccc2c(=O)c(Oc3cccc(C)c3)c(C(F)(F)F)oc2c1 -8.82%, O=C(CSc1nnc(-c2ccccc2)c2ccccc12)c1ccc2c(c1)OCCCO2 0.618%, CN(c1ccccc1)S(=O)(=O)c1ccc(NC(=O)COc2ccccc2)cc1 18.6%, Cc1ccccc1C(=O)NCc1nc(-c2ccc(Cl)cc2)no1 -0.56%, Cc1nn(C)cc1CNC(=O)c1cc2nc(-c3ccc(Cl)s3)cc(C(F)(F)F)n2n1 33.1%, Cn1c(COc2ccccc2Cl)nnc1SCCn1cccn1 21%, O=S(=O)(c1ccc(Cl)cc1)c1nc(-c2ccco2)oc1N1CCCCC1 -11.1%, Cn1cc(-c2ccccc2)cc1C(=O)NCc1ccc(N2CCOCC2)cc1 -31.6%, Cc1ccc(C(=O)N2C[C@@H](COc3ccccc3)[C@H](C(N)=O)C2)cc1 12%, CC(NC(=O)c1ccc(F)cc1)C12CC3CC(CC(C3)C1)C2 (stereo not given) 14.3%, Cc1nc(NC(C)C)sc1C(=O)Nc1ccccc1 -3.94%, O=C(OCc1cccc(Cl)c1)c1ccc(N2CCOCC2)nc1 -16.1%, CC(C)NC(=O)c1ccccc1NC(=O)C(Cl)Cl -10.1%, Nc1nc2ccc([N+](=O)[O-])cc2[n+]([O-])n1 -18%, COCc1noc(-c2ccc(NCCN3CCNC3=O)nc2)n1 30.3%, O=C(CCn1cccn1)N[C@@H]1CN(Cc2ccccc2)C[C@H]1CO 14.5%, CCOC(=O)CN(CCOC)C(=O)CCCc1ccccc1 15%, CCNC(=O)Nc1ccc(S(=O)(=O)Nc2cnc(C)nc2C)cc1 9.86%, Cc1ccccc1CNC(=O)c1ccc2c(c1)CCCC2 19%, CCC(=O)c1ccc(OC(=O)c2nn(C(C)C)c(=O)c3ccccc23)cc1 7.72%, Cn1c(=O)[nH]c(=O)c2c1nc(N1CCNCC1)n2CC(N)=O -14.6%, CCCCn1nc(C(=O)NC(CC)CC)c2ccccc2c1=O 13.2%, O=C(CCOc1ccc(Cl)cc1)N1CCC(c2nnc3n2CCC3)CC1 -10.3%, COCC1CN(C(C)=O)CC12CCN(Cc1ccccc1OC)CC2 (stereo not given) 8.55%, CCC(=O)Nc1ccc(Cl)cc1C -3.1%, O=C(c1cc(-c2ccc(Cl)s2)nc2ccccc12)N1CCOCC1 -666%, CCOc1ccc(-c2nc(S(=O)(=O)c3ccc(F)cc3)c(NC)o2)cc1 13.1%

Potency, active:
CC(C)(CC(=O)O)CC(=O)N[C@H]1CO[C@H]2[C@@H]1OC[C@@H]2Nc1nccc(-c2ccc3c(c2)OCO3)n1 28.2 µM, COc1ccc(-c2ccnc3nc(CC(C)C)nn23)c(F)c1 28.2 µM, O=C1NC[C@@H](CCC(=O)N2CCN(c3ccccn3)CC2)N2C[C@@H](NCc3ccccc3)C[C@@H]12 31.6 µM, CCc1ccc(CN(C)C(=O)c2ccc3oc(-c4cccc(F)c4)nc3c2)nc1 28.2 µM, O=c1cc(-c2ccccn2)oc2c(-c3ccccc3F)nccc12 17.8 µM, Cc1cn2nc(C(=O)Nc3ccc(F)cc3C)cc2c(N(C)Cc2ccccc2)n1 20 µM, COCC(=O)N[C@H]1C[C@H]2C(=O)Nc3ccc(/C=C/c4ccc(OC)cc4)cc3C(=O)N2C1 28.2 µM, CNC(=O)CCN(C)c1nccc(-c2ccc(C)nc2C)n1 25.1 µM, O=C(Nc1cccc(C(F)(F)F)c1)O[C@@H]1CO[C@H]2[C@@H]1OC[C@@H]2Nc1nccc(-c2ccc3c(c2)OCO3)n1 31.6 µM, COc1cccc(CN2CCN(C(=O)c3cnc4ccccn4c3=O)CC2=O)c1 28.2 µM, CC(=O)NC1(C)CCN(Cc2cnc(-c3ccc4c(ccn4C)c3)s2)CC1 35.5 µM, O=C(NCc1ccccn1)c1ccc2nccn2c1 31.6 µM, CN(C)C[C@@H]1CN(c2ncccn2)C[C@H]1NC(=O)Cc1ccccc1Cl 22.4 µM
